# Assay results published in PubChem BioAssay (NCI).
# The panel holds about 83,000 compounds, 20% with a hit somewhere; the sample as a whole holds those more often.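 Single-dose data. Exposure time 48 hours. Values below 10 considered active.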 Values without a mark were called inactive. Active and inactive are the calls of the source.
# System: HCC-2998 colon
# Experiment: NCI-60 one-dose screen, 48 h (100 = growth as untreated, 0 = no growth, -100 = all killed)
# Settings: 10 µM unless noted
row,SMILES,growth
1,CCCCNc1ccc2c3c(cccc13)C(=O)N(c1cccc(-c3nn(-c4ccccc4)cc3-c3nc4ccccc4s3)c1)C2=O,119%
2,COc1ccc(-c2cc(-c3cc(OC)c(OC)c(OC)c3)[nH]c(=O)c2C#N)cc1,67.1%
3,COc1cc(C2CC(c3ccc(Cl)cc3)=Nc3c(N)nc(N)nc3N2)ccc1Oc1nc(Nc2ccc(F)cc2)nc(N(C)C)n1 (configuration not stated),-3.35% (active)
4,O=C(O)CC1S/C(=N/N=C/c2nc3ccccc3s2)NC1=O (configuration not stated),106%
5,Cc1ccc(S(=O)(=O)N(CCn2ccnc2[N+](=O)[O-])CCn2ccnc2[N+](=O)[O-])cc1,114%
6,N#CCc1nnc(NC(=O)c2ccc(-n3c(=O)[nH]c4ccccc4c3=O)cc2)s1,108%
7,O=C(N/N=C/c1ccc(Br)o1)c1[nH]c2ccc(Br)cc2c1-c1ccccc1,-7.57% (active)
8,COc1ccc(N=Nc2c(N)nn3c(-c4ccc([N+](=O)[O-])cc4)ccnc23)cc1,113%
9,Cn1cc(-c2cc(N)n3nc(-c4c[nH]c5ccc(Cl)cc45)cc3n2)c2cc(Br)cnc21,-99% (active)
10,CN1C(=O)C2(C(C#N)=C(c3ccc(Cl)cc3)Nc3c2c(-c2ccccc2)nn3-c2ccccc2)c2ccccc21 (configuration not stated),87%
11,Cc1nn(-c2ccccc2)c2nc(C)n(C(=O)N/N=C/c3ccccc3)c(=O)c12,100%
12,CN1CCN(CCS(=O)(=O)Nc2cc(-c3ccc4ncnc(Nc5ccc(F)c(Cl)c5)c4c3)cnc2Cl)CC1,-8.06% (active)
